Experimental findings from the supplement of paper PMC6555819 are described below.

The first assay concerns PXR:RXRa (NR concentration 270 nM, RXRa partner concentration 90 nM). The experiment in a line: PBM binding z-score (relative to random genomic background probes); higher = stronger binding; sequences stand for … in GC…GCGATTGACAGCGTAGAATGAAGG
Put shortly: (§1)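 Custom Agilent 4×180K protein-binding microarrays carried double-stranded probes. Their 34-nt variable regions held direct-repeat seeds, single-nucleotide variants, half-site ablations and random human genomic background sequences. Arrays were incubated 1 h with ligand-free nuclear receptor dimers in PBS pH 7.4, 2% milk, 0.02% Triton X-100, 1 mM DTT, 0.2 mg/mL BSA and 0.4 mg/ml salmon testes DNA. Antibodies against each partner (one per run) detected binding, and scanned fluorescence was regression-normalized. Binding z-scores use random background probes as reference.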
On to TCTAGCAGGCCAGAGGGTCACACAAGAGGTACGG, for which the PBM binding z-score is 2.37.
Same read-out and setting: next, AGTCAAAGTTCACTTGGTAACGTAAGATTCAGCT: 4.17; CCGACTGGGGCAGAAAGGTTACCATGCCATCCGG: 0.882; GCTCGGAGGACACGGTCAGAGCTTTGTCCGTAGA: -0.581.
The same measure, in the same setting: next, CCTATTAGTTGACCATAAGGTCAACCGAAGCTCG: 4.62.
Still for that read-out and setting: in the case of AGTCAAAGCTCATCTAGGTAACGTAAGATATGCT it was -0.42; in that of TCTAGTTGGTCACGAAGGTCACACACGACGGGTA, 3.95.
In turn, TCAGATAGGTAATACAGGTGAAAGTCGGCATCTA showed a PBM binding z-score of 0.557.
The same measure, in the same setting: next, CAGCCTAGGTCGGGGCCAGTATAGGAGGAACGTT: -0.445; CGAACTAGATCAAGGACAGTGAATCTCCGCACGC: -0.495; CGTCCAAGGTCAAGGTCAGCGAAAGAGACTCGAA: 4.67.
Turning to CAGCCTAGGTCAAGGCCAGTATAGGAGGAACGTT, the PBM binding z-score came out at 1.3.
Same read-out and setting: in the case of ATACCAAGGTGATCGTGAGGTGGTTGATACTAAC it was 0.417.
On the same count and under the same terms, in the case of CAAACTAGGTCGCAGAGGTCAAAGTCCGTGCGTA it was 6.55.
Still for that read-out and setting: in the case of ATCTCTAAGTAAGACTCAGTTCAGTGAAGAACGC it was 0.518; in that of CGTCAAAGTTCAACTAAGGTAACGGAAAGCACGC, 5.37; in that of TCTTGTAGATTAAAGGTTAAGAAAGCCGAAGCCT, 1.13.
For the sequence TCGTATAGGTAAAGGTGAAAGTCGAACGATATGA, the PBM binding z-score is 0.71.
Still for that read-out and setting: next, CCTGCTAGGTCAATGGTCAACTAAAGCAGCTCGC: 1.22; TCTCGGACGACACGAAGGTCAGAGCTTTCCAGAG: 1.61.
Same read-out and setting: next, AAAGACAGGTGATGAAGGTAACTCAGGCTATCAT: 0.0948; TCTTGTAGTTCAGCAGGTTAAGAAAGCTGGCCAA: 0.887.
On the same count and under the same terms, next, TAGAGTAGGTTAGTCGGGGCATTCAGCCAACATA: 0.576; CGTCCAAGGTCAGAGAGGTAAGTGAATGCCGAGT: 2.89.
Consider CCGACTGTGGCAAAGGTTACCATACTCAGTACGA, for which the PBM binding z-score was found to be 1.84.
The same measure, in the same setting: in the case of CAGCCGAGGTCAGGGCCAGTATAGGAGGAACGTT it was 3.5; in that of CCAACTAGGTCAAGGTCAAAGTCGGTTTGTGCCA, 5.31.
The same measure, in the same setting: next, CCTAGCAGGCCCATCTGGGTCACTCAAGGCTTGA: 0.362.
Same read-out and setting: next, CATCAAAGTTCAACTAAGGTAACGTAAAGCACGC: 5.93.
Sequence ACTAGCTGGTCAGCTGAGGTCACACACAATTCGG registered a PBM binding z-score of 5.58.
The same measure, in the same setting: next, TCTTGTAGATCAACAGGAGGTTGAGAAAGATCGA: 0.0835.
CTACCAAGGTGAACAAGGTCGTGGATTACTATTC: the PBM binding z-score was found to be 2.46.
The sequence ACTCGGAGGACAAAGGTCAGAGCTACGCCAGTGA showed a PBM binding z-score of 3.91.
Still for that read-out and setting: in the case of TCTTGTAGATCAATAGAGTTTAAGAAAGTGCGCT it was 2.24.
On the same count and under the same terms, in the case of TAGCCCAGGTCATGCGGGCCAGTATAGTGTCGGC it was 2.52.
The same measure, in the same setting: in the case of AGAACAAGGGCAATGAGTTGATAGCACGGGTGGC it was 0.978.
Sequence CCTACTGGGCCACGAAAGGTCATTGAATCAGTGA registered a PBM binding z-score of 5.09.
Still for that read-out and setting: in the case of GCTTGTTGATCAAGGTTAAGAAAGACTAAGCTAA it was 0.387; in that of CCTACTGGGCCAAGGACATTGATCAGTCAAAGCA, -0.555; in that of AGAATGAGGTTATACCTAGATCAGGGAAGAAAGT, 0.87.

In the next assay the test system is PXR homodimer (NR concentration 270 nM). The description is as above. The method, boiled down: as §1
Turning to TCTAGCAGGCCAGAGGGTCACACAAGAGGTACGG, the PBM binding z-score was -0.42.
Still for that read-out and setting: next, AGTCAAAGTTCACTTGGTAACGTAAGATTCAGCT: 2.53; CCGACTGGGGCAGAAAGGTTACCATGCCATCCGG: -0.381; GCTCGGAGGACACGGTCAGAGCTTTGTCCGTAGA: -1.34.
Sequence CCTATTAGTTGACCATAAGGTCAACCGAAGCTCG gave a PBM binding z-score of 2.57.
Same read-out and setting: in the case of AGTCAAAGCTCATCTAGGTAACGTAAGATATGCT it was -0.351; in that of TCTAGTTGGTCACGAAGGTCACACACGACGGGTA, 1.05; in that of TCAGATAGGTAATACAGGTGAAAGTCGGCATCTA, 0.387.
On the same count and under the same terms, in the case of CAGCCTAGGTCGGGGCCAGTATAGGAGGAACGTT it was -0.795.
On the same count and under the same terms, next, CGAACTAGATCAAGGACAGTGAATCTCCGCACGC: -0.0304; CGTCCAAGGTCAAGGTCAGCGAAAGAGACTCGAA: 0.58; CAGCCTAGGTCAAGGCCAGTATAGGAGGAACGTT: -0.176.
In the case of ATACCAAGGTGATCGTGAGGTGGTTGATACTAAC, the PBM binding z-score was 0.167.
The same measure, in the same setting: next, CAAACTAGGTCGCAGAGGTCAAAGTCCGTGCGTA: 7.19; ATCTCTAAGTAAGACTCAGTTCAGTGAAGAACGC: 1.83; CGTCAAAGTTCAACTAAGGTAACGGAAAGCACGC: 3.68.
The same measure, in the same setting: next, TCTTGTAGATTAAAGGTTAAGAAAGCCGAAGCCT: 0.203; TCGTATAGGTAAAGGTGAAAGTCGAACGATATGA: 0.0439.
Sequence CCTGCTAGGTCAATGGTCAACTAAAGCAGCTCGC showed a PBM binding z-score of -0.291.
On the same count and under the same terms, in the case of TCTCGGACGACACGAAGGTCAGAGCTTTCCAGAG it was -0.245; in that of AAAGACAGGTGATGAAGGTAACTCAGGCTATCAT, 0.956.
Same read-out and setting: in the case of TCTTGTAGTTCAGCAGGTTAAGAAAGCTGGCCAA it was 0.352; in that of TAGAGTAGGTTAGTCGGGGCATTCAGCCAACATA, 0.756.
On the same count and under the same terms, next, CGTCCAAGGTCAGAGAGGTAAGTGAATGCCGAGT: 1.46.
CCGACTGTGGCAAAGGTTACCATACTCAGTACGA came in with a PBM binding z-score of 0.27.
On the same count and under the same terms, in the case of CAGCCGAGGTCAGGGCCAGTATAGGAGGAACGTT it was 0.241.
Still for that read-out and setting: next, CCAACTAGGTCAAGGTCAAAGTCGGTTTGTGCCA: 2.55.
The same measure, in the same setting: next, CCTAGCAGGCCCATCTGGGTCACTCAAGGCTTGA: -0.496.
The sequence CATCAAAGTTCAACTAAGGTAACGTAAAGCACGC came in with a PBM binding z-score of 5.95.
Same read-out and setting: next, ACTAGCTGGTCAGCTGAGGTCACACACAATTCGG: 1.11; TCTTGTAGATCAACAGGAGGTTGAGAAAGATCGA: -0.557; CTACCAAGGTGAACAAGGTCGTGGATTACTATTC: 0.298.
On the same count and under the same terms, next, ACTCGGAGGACAAAGGTCAGAGCTACGCCAGTGA: 0.0188; TCTTGTAGATCAATAGAGTTTAAGAAAGTGCGCT: 0.847.
On the same count and under the same terms, next, TAGCCCAGGTCATGCGGGCCAGTATAGTGTCGGC: 0.093; AGAACAAGGGCAATGAGTTGATAGCACGGGTGGC: 4.14; CCTACTGGGCCACGAAAGGTCATTGAATCAGTGA: 1.26.
GCTTGTTGATCAAGGTTAAGAAAGACTAAGCTAA gave a PBM binding z-score of -0.694.
Same read-out and setting: in the case of CCTACTGGGCCAAGGACATTGATCAGTCAAAGCA it was -0.0775; in that of AGAATGAGGTTATACCTAGATCAGGGAAGAAAGT, 0.227.
